# Source: article PMC11024108
# Columns and labels:
# [1] = biological target: Large ribosomal subunit protein mL53 (UniProt Q96EL3); assay: cross-link between two proteins; cross-linking mass spectrometry
# [2] = biological target: Large ribosomal subunit protein eL27 (UniProt P61353); assay: as above
# [3] = biological target: Large ribosomal subunit protein eL30 (UniProt P62888); assay: as above
# [4] = biological target: Actin-related protein 2/3 complex subunit 2 (UniProt Q9CVB6); assay: as above
# [5] = biological target: AP-2 complex subunit beta (UniProt P63010); assay: as above
# [6] = biological target: AP-1 complex subunit beta-1 (UniProt Q10567); assay: cross-link between two proteins; co-fractionation; cross-linking mass spectrometry
# [7] = biological target: Large ribosomal subunit protein bL17m (UniProt Q9NRX2); assay: cross-link between two proteins; cross-linking mass spectrometry
# [8] = biological target: Complex III assembly factor LYRM7 (UniProt Q5U5X0); assay: cross-linking mass spectrometry
# [9] = biological target: Malate dehydrogenase, mitochondrial (UniProt P40926); assay: cross-linking mass spectrometry
# [10] = biological target: Elongation factor 1-alpha 1 (UniProt P68104); assay: cross-linking mass spectrometry
# Histone H2B type 1-C/E/G = Histone H2B type 1-C/E/G (UniProt Q6ZWY9); assay: cross-linking mass spectrometry
# [11] = biological target: Large ribosomal subunit protein uL11 (UniProt P30050); assay: cross-linking mass spectrometry
# [12] = biological target: Large ribosomal subunit protein uL11m (UniProt Q9Y3B7); assay: cross-linking mass spectrometry
# [13] = biological target: Large ribosomal subunit protein uL5 (UniProt P62913); assay: cross-linking mass spectrometry
# [14] = biological target: Leucine-rich repeat-containing protein 59 (UniProt Q96AG4); assay: cross-linking mass spectrometry
# [15] = biological target: Poly(A) RNA polymerase, mitochondrial (UniProt Q9NVV4); assay: cross-linking mass spectrometry
# [16] = biological target: Ribosome-binding protein 1 (UniProt Q9P2E9); assay: cross-linking mass spectrometry
# [17] = biological target: Small ribosomal subunit protein uS15 (UniProt P62301); assay: cross-linking mass spectrometry
# [18] = biological target: Small ribosomal subunit protein eS27 (UniProt Q6ZWU9); assay: cross-link between two proteins; cross-linking mass spectrometry
# [19] = biological target: MICOS complex subunit MIC60 (UniProt Q16891); assay: as above
# [20] = biological target: Cytochrome c oxidase assembly factor 7 (UniProt Q96BR5); assay: mass-spectrometry hit list; affinity purification or IP with mass spectrometry; cross-linking mass spectrometry
# [21] = biological target: Mitochondrial fission 1 protein (UniProt Q9CQ92); assay: cross-link between two proteins; cross-linking mass spectrometry
# [22] = biological target: Plasma membrane calcium-transporting ATPase 2 (UniProt Q9R0K7); assay: as above
# Protein piccolo = Protein piccolo (UniProt Q9QYX7); assay: as above
# [23] = biological target: Ragulator complex protein LAMTOR4 (UniProt Q0VGL1); assay: as above
# [24] = biological target: Ras-related C3 botulinum toxin substrate 1 (UniProt P63000); assay: as above
# [25] = biological target: Small ribosomal subunit protein RACK1 (UniProt P68040); assay: as above
# [26] = biological target: Small ribosomal subunit protein eS19 (UniProt Q9CZX8); assay: as above
# [27] = biological target: Small ribosomal subunit protein eS4, X isoform (UniProt P62701); assay: as above
# [28] = biological target: Small ribosomal subunit protein uS19 (UniProt P62841); assay: as above
# [29] = biological target: Small ribosomal subunit protein uS4 (UniProt Q6ZWN5); assay: as above
# Syntaxin-1B = Syntaxin-1B (UniProt P61264); assay: as above
# Tubulin alpha-1C chain = Tubulin alpha-1C chain (UniProt Q9BQE3); assay: as above
# Tubulin beta-2A chain = Tubulin beta-2A chain (UniProt Q7TMM9); assay: as above
# [30] = biological target: Ubiquitin-like FUBI-ribosomal protein eS30 fusion protein (UniProt P62861); assay: as above
# [31] = biological target: Ubiquitin-ribosomal protein eS31 fusion protein (UniProt P62979); assay: as above
# [32] = biological target: cAMP-dependent protein kinase catalytic subunit beta (UniProt P68181); assay: as above
# [33] = biological target: cAMP-dependent protein kinase type II-beta regulatory subunit (UniProt P31324); assay: as above
# Sequence of cAMP-dependent protein kinase type II-beta regulatory subunit (P31324 whole entry): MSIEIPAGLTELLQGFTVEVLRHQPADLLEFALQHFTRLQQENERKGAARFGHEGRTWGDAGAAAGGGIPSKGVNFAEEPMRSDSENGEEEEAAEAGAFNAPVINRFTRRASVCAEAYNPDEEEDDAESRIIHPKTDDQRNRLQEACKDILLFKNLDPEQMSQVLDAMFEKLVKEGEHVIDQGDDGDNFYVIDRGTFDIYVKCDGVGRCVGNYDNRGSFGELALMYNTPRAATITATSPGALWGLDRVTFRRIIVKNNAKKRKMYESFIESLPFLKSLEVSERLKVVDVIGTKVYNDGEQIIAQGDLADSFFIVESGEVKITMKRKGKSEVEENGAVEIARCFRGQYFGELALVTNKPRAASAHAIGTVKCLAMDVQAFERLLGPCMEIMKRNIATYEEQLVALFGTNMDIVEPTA
# Sequence of AP-2 complex subunit sigma, P53680 (P53680 whole entry, one chain of several): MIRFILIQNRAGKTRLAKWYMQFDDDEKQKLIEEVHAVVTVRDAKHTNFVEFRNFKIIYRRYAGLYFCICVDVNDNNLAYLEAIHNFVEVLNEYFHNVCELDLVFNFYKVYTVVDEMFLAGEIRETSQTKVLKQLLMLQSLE
# Sequence of Syntaxin-1B (P61264 whole entry): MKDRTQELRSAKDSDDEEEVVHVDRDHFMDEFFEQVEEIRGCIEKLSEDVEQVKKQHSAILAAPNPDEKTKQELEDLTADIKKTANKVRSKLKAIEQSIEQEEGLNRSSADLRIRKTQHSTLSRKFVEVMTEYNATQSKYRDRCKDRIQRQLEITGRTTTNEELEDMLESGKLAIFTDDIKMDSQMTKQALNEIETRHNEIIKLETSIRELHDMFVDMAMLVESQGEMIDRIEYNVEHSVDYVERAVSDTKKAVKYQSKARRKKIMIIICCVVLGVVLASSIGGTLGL
# Sequence of Dynein light chain 2, cytoplasmic, Q9D0M5 (Q9D0M5 whole entry): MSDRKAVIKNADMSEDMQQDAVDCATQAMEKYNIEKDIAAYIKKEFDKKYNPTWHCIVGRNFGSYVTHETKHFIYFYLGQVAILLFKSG
# Sequence of Ras-related protein Rab-14, Q91V41 (Q91V41 whole entry): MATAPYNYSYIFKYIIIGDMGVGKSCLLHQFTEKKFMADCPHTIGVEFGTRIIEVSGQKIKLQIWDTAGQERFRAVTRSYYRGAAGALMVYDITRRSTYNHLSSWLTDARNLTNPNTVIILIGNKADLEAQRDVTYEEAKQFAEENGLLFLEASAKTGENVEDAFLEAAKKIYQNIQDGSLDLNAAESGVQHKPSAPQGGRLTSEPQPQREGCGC
# Sequence of Tubulin beta-2A chain (Q7TMM9 whole entry, the tested form may be a part): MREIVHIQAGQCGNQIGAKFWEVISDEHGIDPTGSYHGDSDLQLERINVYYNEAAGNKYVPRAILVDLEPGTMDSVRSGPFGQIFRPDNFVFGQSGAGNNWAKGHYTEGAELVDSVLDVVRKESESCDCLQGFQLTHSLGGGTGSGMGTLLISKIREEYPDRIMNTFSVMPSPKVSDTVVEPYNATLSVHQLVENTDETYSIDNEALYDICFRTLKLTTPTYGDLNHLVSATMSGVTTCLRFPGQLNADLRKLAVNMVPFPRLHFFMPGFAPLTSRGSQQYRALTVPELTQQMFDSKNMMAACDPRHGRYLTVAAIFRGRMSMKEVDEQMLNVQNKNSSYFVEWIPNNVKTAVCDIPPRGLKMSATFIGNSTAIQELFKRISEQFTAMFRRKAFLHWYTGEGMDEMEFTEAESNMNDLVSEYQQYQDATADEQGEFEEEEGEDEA
# Sequence of Tubulin alpha-1A chain, P68369 (P68369 whole entry): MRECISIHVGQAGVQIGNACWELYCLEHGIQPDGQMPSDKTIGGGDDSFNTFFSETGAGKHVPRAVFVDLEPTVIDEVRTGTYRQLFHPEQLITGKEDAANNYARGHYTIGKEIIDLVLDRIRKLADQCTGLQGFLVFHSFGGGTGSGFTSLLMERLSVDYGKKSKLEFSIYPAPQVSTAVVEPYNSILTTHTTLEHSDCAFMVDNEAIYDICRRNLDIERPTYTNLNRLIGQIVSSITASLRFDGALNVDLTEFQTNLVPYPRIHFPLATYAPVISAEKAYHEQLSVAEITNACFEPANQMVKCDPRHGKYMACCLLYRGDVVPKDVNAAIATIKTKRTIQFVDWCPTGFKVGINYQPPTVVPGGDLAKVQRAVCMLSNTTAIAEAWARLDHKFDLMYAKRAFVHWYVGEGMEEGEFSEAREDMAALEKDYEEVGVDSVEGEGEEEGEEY
# Sequence of AP-1 complex subunit beta-1 (Q10567 whole entry, one chain of several): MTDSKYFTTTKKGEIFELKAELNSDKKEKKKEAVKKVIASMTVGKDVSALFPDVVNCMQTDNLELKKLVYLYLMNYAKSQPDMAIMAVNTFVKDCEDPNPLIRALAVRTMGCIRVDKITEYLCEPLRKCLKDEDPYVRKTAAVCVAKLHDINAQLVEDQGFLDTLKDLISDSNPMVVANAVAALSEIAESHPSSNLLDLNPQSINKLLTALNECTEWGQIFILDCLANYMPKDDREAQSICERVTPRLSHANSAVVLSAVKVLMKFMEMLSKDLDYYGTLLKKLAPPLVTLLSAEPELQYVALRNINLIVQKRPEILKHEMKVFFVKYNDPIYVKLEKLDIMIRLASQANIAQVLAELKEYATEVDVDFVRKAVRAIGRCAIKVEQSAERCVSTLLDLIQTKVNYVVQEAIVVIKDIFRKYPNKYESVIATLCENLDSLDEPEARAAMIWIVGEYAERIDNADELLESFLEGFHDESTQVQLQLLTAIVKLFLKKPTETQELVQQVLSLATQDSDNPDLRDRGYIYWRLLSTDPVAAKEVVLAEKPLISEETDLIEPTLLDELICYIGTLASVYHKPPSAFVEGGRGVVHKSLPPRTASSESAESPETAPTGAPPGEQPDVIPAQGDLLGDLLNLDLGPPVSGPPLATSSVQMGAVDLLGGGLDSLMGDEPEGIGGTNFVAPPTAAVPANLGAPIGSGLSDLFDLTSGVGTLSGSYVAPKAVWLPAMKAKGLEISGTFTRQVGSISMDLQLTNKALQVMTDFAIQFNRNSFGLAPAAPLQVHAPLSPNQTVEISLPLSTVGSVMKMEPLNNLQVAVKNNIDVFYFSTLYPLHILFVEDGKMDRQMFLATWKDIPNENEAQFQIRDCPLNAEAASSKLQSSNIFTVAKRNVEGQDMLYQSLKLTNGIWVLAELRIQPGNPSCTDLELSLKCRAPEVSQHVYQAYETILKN
# Sequence of cAMP-dependent protein kinase type II-alpha regulatory subunit, P12367 (P12367 whole entry): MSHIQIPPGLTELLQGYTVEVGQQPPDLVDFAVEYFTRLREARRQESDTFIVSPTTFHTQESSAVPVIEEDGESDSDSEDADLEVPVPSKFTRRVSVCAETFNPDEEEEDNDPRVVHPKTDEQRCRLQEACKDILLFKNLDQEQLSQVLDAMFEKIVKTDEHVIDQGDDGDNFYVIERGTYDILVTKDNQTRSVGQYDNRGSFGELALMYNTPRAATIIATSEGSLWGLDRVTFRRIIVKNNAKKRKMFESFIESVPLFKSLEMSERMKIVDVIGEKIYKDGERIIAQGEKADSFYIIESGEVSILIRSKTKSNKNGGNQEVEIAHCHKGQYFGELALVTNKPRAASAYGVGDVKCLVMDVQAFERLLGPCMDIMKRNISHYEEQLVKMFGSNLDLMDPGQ
# Sequence of Plasma membrane calcium-transporting ATPase 2 (Q9R0K7 whole entry): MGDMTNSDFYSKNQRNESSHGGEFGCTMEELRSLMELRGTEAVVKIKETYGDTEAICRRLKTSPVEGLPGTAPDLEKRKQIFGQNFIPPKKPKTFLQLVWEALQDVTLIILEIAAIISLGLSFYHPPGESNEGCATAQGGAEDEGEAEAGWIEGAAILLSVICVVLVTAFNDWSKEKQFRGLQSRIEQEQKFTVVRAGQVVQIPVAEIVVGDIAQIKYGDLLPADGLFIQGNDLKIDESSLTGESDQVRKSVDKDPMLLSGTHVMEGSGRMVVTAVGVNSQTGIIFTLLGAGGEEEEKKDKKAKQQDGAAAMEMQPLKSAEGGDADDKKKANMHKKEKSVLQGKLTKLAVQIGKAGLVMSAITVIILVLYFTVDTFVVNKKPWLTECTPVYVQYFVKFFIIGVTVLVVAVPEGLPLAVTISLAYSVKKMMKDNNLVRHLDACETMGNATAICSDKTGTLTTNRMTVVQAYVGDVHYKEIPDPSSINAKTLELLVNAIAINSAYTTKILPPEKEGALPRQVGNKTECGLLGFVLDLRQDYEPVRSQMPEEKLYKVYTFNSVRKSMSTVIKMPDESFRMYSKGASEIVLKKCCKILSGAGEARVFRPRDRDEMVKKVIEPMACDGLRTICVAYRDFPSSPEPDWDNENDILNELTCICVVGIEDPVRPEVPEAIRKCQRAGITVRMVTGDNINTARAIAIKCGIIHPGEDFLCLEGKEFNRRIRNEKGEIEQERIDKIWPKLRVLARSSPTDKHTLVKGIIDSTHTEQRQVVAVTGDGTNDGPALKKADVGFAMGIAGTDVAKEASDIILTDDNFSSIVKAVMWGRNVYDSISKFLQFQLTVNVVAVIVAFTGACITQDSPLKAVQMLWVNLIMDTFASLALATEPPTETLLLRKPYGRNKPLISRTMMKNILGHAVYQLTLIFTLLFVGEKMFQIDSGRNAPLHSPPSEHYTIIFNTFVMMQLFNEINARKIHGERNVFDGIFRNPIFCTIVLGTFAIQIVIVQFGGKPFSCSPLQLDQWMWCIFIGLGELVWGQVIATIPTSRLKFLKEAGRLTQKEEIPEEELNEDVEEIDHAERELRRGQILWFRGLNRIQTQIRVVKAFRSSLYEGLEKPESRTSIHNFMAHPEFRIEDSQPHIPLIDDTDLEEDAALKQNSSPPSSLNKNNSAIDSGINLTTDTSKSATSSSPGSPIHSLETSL
# Sequence of Syntaxin-1A, O35526 (O35526 whole entry): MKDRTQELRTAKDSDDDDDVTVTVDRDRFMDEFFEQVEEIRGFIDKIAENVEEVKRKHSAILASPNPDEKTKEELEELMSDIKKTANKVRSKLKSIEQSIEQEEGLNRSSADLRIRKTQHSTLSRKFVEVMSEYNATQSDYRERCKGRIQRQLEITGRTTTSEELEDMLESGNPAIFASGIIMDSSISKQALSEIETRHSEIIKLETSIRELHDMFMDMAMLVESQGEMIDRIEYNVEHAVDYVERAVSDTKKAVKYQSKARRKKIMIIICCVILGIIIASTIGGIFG
substance,measurement,setting,value
"Large ribosomal subunit protein uL10m, Q7Z7H8",listed as a hit,[1],yes
"Large ribosomal subunit protein eL34, P49207",listed as a hit,[2],yes
same,listed as a hit,[3],yes
"Actin-related protein 3B, Q641P0",listed as a hit,[4],yes
"AP-2 complex subunit sigma, P53680",listed as a hit,[5],yes
same,listed as a hit,[6],yes
"Large ribosomal subunit protein eL43, P61513",listed as a hit,[3],yes
"Large ribosomal subunit protein bL32m, Q9BYC8",listed as a hit,[7],yes
"Acyl carrier protein, mitochondrial, O14561",listed as a hit,[8],yes
same,listed as a hit,[9],yes
"Actin, cytoplasmic 2, P63261",listed as a hit,[10],yes
"Histone H3.3, P84244",listed as a hit,Histone H2B type 1-C/E/G,yes
"Elongation factor 2, P13639",listed as a hit,[11],yes
"Large ribosomal subunit protein mL53, Q96EL3",listed as a hit,[12],yes
"Small ribosomal subunit protein uS19, P62841",listed as a hit,[13],yes
"Large ribosomal subunit protein uL2, P62917",listed as a hit,[14],yes
"Leucine-rich PPR motif-containing protein, mitochondrial, P42704",listed as a hit,[15],yes
"Large ribosomal subunit protein uL1, P62906",listed as a hit,[16],yes
"Small ribosomal subunit protein eS7, P62082",listed as a hit,[17],yes
same,listed as a hit,[18],yes
"Adenylate kinase 2, mitochondrial, P54819",listed as a hit,[19],yes
same,listed as a hit,[20],yes
"Ras-related protein Rab-14, Q91V41",listed as a hit,[21],yes
P62204,listed as a hit,[22],yes
"Dynein light chain 2, cytoplasmic, Q9D0M5",listed as a hit,Protein piccolo,yes
"Ragulator complex protein LAMTOR5, O43504",listed as a hit,[23],yes
"Ras-related C3 botulinum toxin substrate 3, P60763",listed as a hit,[24],yes
"Small ribosomal subunit protein uS3, P62908",listed as a hit,[25],yes
"Small ribosomal subunit protein uS9, P14131",listed as a hit,[26],yes
"Small ribosomal subunit protein uS4, P46781",listed as a hit,[27],yes
"Small ribosomal subunit protein uS13, P62269",listed as a hit,[28],yes
"Small ribosomal subunit protein uS5, P25444",listed as a hit,[29],yes
"Small ribosomal subunit protein eS4, P62702",listed as a hit,[29],yes
"Syntaxin-1A, O35526",listed as a hit,Syntaxin-1B,yes
"L-lactate dehydrogenase A chain, P00338",listed as a hit,Tubulin alpha-1C chain,yes
"Tubulin alpha-1A chain, P68369",listed as a hit,Tubulin beta-2A chain,yes
"Small ribosomal subunit protein uS3, P23396",listed as a hit,[30],yes
"Small ribosomal subunit protein eS7, P62081",listed as a hit,[31],yes
"Small ribosomal subunit protein uS15, P62277",listed as a hit,[31],yes
"cAMP-dependent protein kinase catalytic subunit alpha, P05132",listed as a hit,[32],yes
"cAMP-dependent protein kinase type II-alpha regulatory subunit, P12367",listed as a hit,[33],yes
